Assay outcomes deposited in PubChem BioAssay by National Center for Advancing Translational Sciences (NCATS).
In the library only some 3.1% were active in any assay of this set; here they are far more common.
TSG101-PTAP inh: blocks PTAP/TSG101 interaction to inhibit HIV-1 budding. Q99816. Fluorescence polarization, FITC-PTAP peptide / Tsg101 binding. Potency, µM (doses to about 115 µM), for inactives: top-dose activity change, negative = inhibition, most hits filed as inhibitors. 340,000 tested, under 10 active; active means well fitted inhibition curve with a large enough effect in the main read-out, with a control signal flat, not every such curve was filed as active; inconclusive means small, poorly fitted or top-dose-only effect, or effect the other way, or a change in a side signal; inactive means no such curve, though single readings can be large or run the other way; further: potency means the concentration at half of the fitted maximal effect; % of control where 0% means no effect
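Fluorescence anisotropy tracks displacement of a FITC-tagged PTAP peptide (50 nM) from the Tsg101 binding domain (10 uM), following a 20 min room-temperature incubation at pH 7.5.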
uPA surface inh: cell surface uPA generation inhibition. cell surface uPA generation assay, qHTS. Potency, µM (doses to about 38.3 µM), inactives show top-dose activity change, negative = inhibition, actives largely listed as inhibitors. hit rate 0.31% among 330,000. AID 540303; active means well fitted inhibition curve with a large enough effect; inconclusive means small, poorly fitted or top-dose-only effect; inactive means no such curve, though single readings can be large or run the other way; tested in mouse RAW 264.7 cells; further: potency means the concentration at half of the fitted maximal effect; on the % scale 0 is the no-effect control and ±100 the full control effect; nearly all actives have a fitted effect of over 55% in size
TSHR antag: human thyrotropin receptor antagonism. TSHR-expressing cells, TSH-stimulated cAMP HTRF, 2 h; stronger effect = lower value. activity change, negative = inhibition, % at 11.5 µM. hit rate 0.2% among 330,000. AID 504810;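 active means activity change below a set negative limit, meaning inhibition stronger than a set level, cut at about -70% in these data; inconclusive means activity change between two set negative limits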; further: on the % scale 0 is the no-effect control and ±100 the full control effect
Target sequence (P16473 whole entry, looked up): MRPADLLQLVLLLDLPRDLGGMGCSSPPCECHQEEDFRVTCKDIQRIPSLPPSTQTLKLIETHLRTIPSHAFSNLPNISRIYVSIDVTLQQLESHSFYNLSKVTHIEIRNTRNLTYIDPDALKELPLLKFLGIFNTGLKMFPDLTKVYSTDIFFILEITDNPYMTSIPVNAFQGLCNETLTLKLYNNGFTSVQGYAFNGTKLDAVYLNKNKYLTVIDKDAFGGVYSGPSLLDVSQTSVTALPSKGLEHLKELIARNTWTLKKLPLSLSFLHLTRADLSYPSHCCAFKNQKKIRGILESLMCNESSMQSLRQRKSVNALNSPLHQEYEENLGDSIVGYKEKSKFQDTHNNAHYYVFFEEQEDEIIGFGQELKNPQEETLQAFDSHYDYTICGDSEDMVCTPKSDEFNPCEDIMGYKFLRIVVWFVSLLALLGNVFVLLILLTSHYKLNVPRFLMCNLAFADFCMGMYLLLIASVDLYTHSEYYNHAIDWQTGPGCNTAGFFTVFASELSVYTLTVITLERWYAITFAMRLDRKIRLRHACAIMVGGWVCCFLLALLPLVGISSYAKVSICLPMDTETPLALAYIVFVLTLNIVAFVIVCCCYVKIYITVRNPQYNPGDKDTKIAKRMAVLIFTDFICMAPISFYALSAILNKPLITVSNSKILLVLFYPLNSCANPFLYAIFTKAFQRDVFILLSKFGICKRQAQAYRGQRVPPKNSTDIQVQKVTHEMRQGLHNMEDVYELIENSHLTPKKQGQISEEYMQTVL
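TSHR-expressing cells were treated with compounds, then stimulated with TSH at EC80 (4nM final) for 2 hours at 37 deg C. Cellular cAMP was measured by HTRF competition between lysate cAMP and cAMP-d2 for a cryptate-labelled anti-cAMP antibody.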
PLK1 PBD block: PLK1 (human) polo-box domain binding inhibition. P53350. Plk1 PBD binding of FITC phosphopeptide, fluorescence polarization. Potency, µM, for the others: max response, negative = inhibition, actives largely listed as inhibitors. hit rate 2.8% among 360,000. AID 720504; further: potency means the concentration at half of the fitted maximal effect; series mostly up to about 57 µM; on the % scale 0 is the no-effect control and ±100 the full control effect; nearly all actives have a fitted effect of over 65% in size
VDR inh: inhibitors of human vitamin D receptor. VDR-SRC2-3 peptide fluorescence polarization, 2 h. Potency, µM, inactives show max response, negative = inhibition, most hits filed as inhibitors. hit rate 0.93% among 400,000. P11473. AID 504847; further: potency means the concentration at half of the fitted maximal effect; on the % scale 0 is the no-effect control and ±100 the full control effect
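Compounds are added to VDR with labelled SRC2-3 coactivator peptide and held 2 h at room temperature. Inhibition of the VDR–peptide interaction is then read as a change in fluorescence polarization.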
* marks the source's active call; other numbers are inactive results; ? = inconclusive; · = no result shown; ! = repeats disagree. Unless noted, the call rests on the fitted dose curve; in most records, active means well fitted curve in the direction sought with a large enough effect; inconclusive means small, poorly fitted or top-dose-only effect, or another doubt; inactive means no such curve, though single readings can be large; an effect the other way counts as inactive or inconclusive.

SMILES	TSG101-PTAP inh	uPA surface inh	TSHR antag	PLK1 PBD block	VDR inh
CC1CN(C(=O)c2cc3cc([N+](=O)[O-])ccc3oc2=O)CC(C)O1 (centres undefined)	-6.4%	0.6%	11.8	-10.6%	-12.6%
Cc1ccc(C(=O)CC2(O)C(=O)N(Cc3ccccc3)c3ccccc32)o1 (centres undefined)	-5.1%	-0.9%	-3.3	-3.2%	1.1%
COC(=O)C1=NN(C(C)=O)C2(CC(=O)N(c3cccc(C)c3)C2=O)C1 (centres undefined)	-1.0%	4.8%	3.7	-8.8%	-11.6%
Cc1ccc(-n2ncc3c(N4CCN(C)CC4)ncnc32)cc1Cl	·	·	·	·	20.3%
COc1ccc2ccc3c(c2c1)N=C[C@]1(O3)N(C)c2ccccc2C1(C)C	2.2%	-8.4%	-0.7	2.99µM*	-12.3%
COc1ccc2cc(C(=O)NCc3ccc4c(c3)CCN4C(=O)c3ccc(F)cc3)[nH]c2c1	·	·	·	·	6.6%
CCc1ccc2[nH]c3nc(SCCN4CCOCC4)nnc3c2c1	-2.7%	-0.2%	-5.8	23.8µM*	?
Cc1ccc(C(=O)NCC(=O)OCC(=O)NCCc2ccccc2)s1	-0.6%	-0.4%	5.3	26.7µM*	-17.8%
CC1=C/C(=N\N=C2\NC(=O)C(CC(=O)Nc3ccccc3)S2)CC(C)(C)C1 (centres undefined)	-7.5%	-9.0%	-8.3	23.8µM*	-16.9%
C=Cc1ccc(Cn2c(=O)n(CC3CCC(C(=O)NC(C)C)CC3)c(=O)c3sccc32)cc1 (centres undefined)	·	·	·	·	-6.2%
NC(=O)N/N=C/c1ccccc1OC(=O)c1cc2ccccc2oc1=O	-4.5%	9.6%	-2.0	-19.6%	-2.4%
CC(=O)c1ccc(N2CCN(C(=O)Cn3cnc(S(=O)(=O)N4CCCCC4)c3)CC2)cc1	-1.5%	8.9%	-18.4	26.7µM*	-19.0%
CCOC(=O)c1sc(NC(=O)/C=C/c2ccc(F)cc2)nc1C	-2.8%	1.9%	2.0	21.2µM*	-12.6%
CCc1[nH]c(=S)c(C#N)c2c1CCCC2	-3.9%	5.0%	-1.6	26.7µM*	?
COc1ccc2[nH]c3c(c2c1)CCNC3C1CC=C(C)CC1 (centres undefined)	-3.6%	2.82µM*	14.6	-0.1%	-20.5%
Clc1ccc(-n2nnc(-c3nccs3)n2)cc1Cl	-0.3%	-16.8%	-4.7	26.7µM*	-20.1%
N#Cc1c(-c2ccccc2)cc(-c2cccs2)nc1SCC(=O)O	-1.5%	-2.7%	-16.7	26.7µM*	?
Cc1ccc(S(=O)(=O)Nc2ccccc2C(=O)Nc2nc(-c3ccc(F)cc3)cs2)cc1	-2.2%	12.6µM*	?	26.7µM*	-21.2%
C[C@H](NC(=O)C1CCN(S(=O)(=O)c2ccccc2)CC1)C(=O)NCc1cccnc1	·	·	·	-8.4%	·
CC(=O)Nc1cc2nn(-c3ccccc3)nc2cc1C	-0.9%	5.01µM*	-8.5	2.1%	3.8%
Cc1cc(C(=O)N2CCN(c3ccccc3)CC2)c2c(C)nn(-c3cccc(F)c3)c2n1	·	·	·	·	-0.1%
CC(CNC(=O)c1sc2ncccc2c1-n1cccc1)c1ccccc1 (centres undefined)	·	·	·	·	12.1%
Cc1ccc(/C=N\NC(=O)CCc2n[nH]c(=O)[nH]c2=O)o1	-4.3%	12.7%	3.8	16.8µM*	?
Cc1cc(C)n2nc(C(=O)NCC(=O)Nc3ccc(F)c(F)c3)nc2n1	-4.0%	3.3%	-1.9	0.2%	-11.8%
O=C1CCCc2[nH]c(-c3ccccc3)nc21	-3.4%	4.0%	23.9	-4.2%	13.2%
SMILES	TSG101-PTAP inh	uPA surface inh	TSHR antag	PLK1 PBD block	VDR inh
O=C(CCC(=O)Nc1ccccc1)NNS(=O)(=O)c1ccc(Cl)cc1	1.2%	-12.5%	-6.0	18.9µM*	-15.8%
Cc1ccc(NC(=O)N2CCN(S(=O)(=O)c3ccccc3)CC2)cc1	-1.5%	1.6%	0.3	-5.4%	13.2%
CC(C)[C@@H]1CC[C@@H](C)C[C@@H]1P(=O)(c1ccccc1)c1ccccc1	·	·	-13.4	·	-4.1%
COc1ccc(Cl)cc1C(=O)NCc1nnnn1-c1ccccc1	·	·	·	·	9.4%
CC(=O)Oc1ccccc1Cn1c(C)c(C(=O)NCc2ccc(F)cc2)sc1=O	·	·	·	4.1%	·
O=C(/C=C/c1ccccc1)CCN1CCCCC1	-3.9%	-14.7%	·	6.7µM*	28.2µM*
O=C(/C=C/c1ccc(-c2ccccc2[N+](=O)[O-])o1)c1ccccc1	0.2%	-14.8%	-8.4	-14.0%	-19.8%
Cc1ccc(NC(=O)Nc2c(C)n(C)n(-c3ccccc3)c2=O)cc1C	1.1%	4.3%	-6.5	21.2µM*	?
CN1CCN(C(=O)c2cc(Cl)cc(Cl)c2NC(=O)c2ccco2)CC1	-2.6%	-2.8%	-4.3	26.7µM*	-28.3%
O=C(NCc1ccco1)C1CCCN1C(=O)Nc1ccc(Cl)cc1 (centres undefined)	-2.1%	-1.9%	5.3	11.9µM*	?
COc1cccc(-c2n[nH]c(=S)n2Cc2ccco2)c1	-7.3%	-22.5%	-9.7	?	?
COc1ccc(Cn2nnnc2C(c2ccccn2)N2CCN(c3cc(Cl)ccc3C)CC2)cc1 (centres undefined)	-5.0%	8.1%	-92.7*	-4.3%	-4.5%
O=C(c1cc(=O)[nH]c2ccccc12)N1CCN(c2cccc(C(F)(F)F)c2)CC1	-4.1%	2.8%	9.2	18.9µM*	?
O=c1c2ccccc2sn1-c1nccs1	-1.8%	0.1%	-25.0	2.38µM*	3.98µM*
Cc1ccc2oc(=O)c3cc(C(=O)N4CCN(c5ccccc5F)CC4)sc3c2c1	·	·	·	·	2.3%
COC(=O)c1c(Cl)c2n3ccccc3c(C)c(-c3ccccc3)c-2c1C(=O)OC	-3.9%	-4.3%	-3.0	23.8µM*	-19.7%
CCOC(=O)C1=NOC(CNC(=O)C2=NOC(CNC(=O)c3c(-c4ccccc4Cl)noc3C)C2)C1 (centres undefined)	-1.8%	11.3%	10.8	-2.0%	14.8%
O=C1NN(c2ccccc2)C(=O)/C1=C\c1ccccc1OCC(=O)N1CCOCC1	-5.1%	·	-1.0	21.2µM*	?
CCCc1cc(=O)[nH]c(SCc2nc(-c3ccc(OC)cc3)no2)n1	·	·	·	·	-5.8%
O=C(NCc1ccc2c(c1)OCO2)c1ccc2c(c1)N(Cc1ccc(F)cc1)C(=O)c1ccccc1S2=O (centres undefined)	·	·	·	·	2.1%
CC(=O)c1cccc(NC(=O)C2C3C=CC(C3=C(c3ccccc3)c3ccccc3)C2C(=O)O)c1 (centres undefined)	0.9%	6.6%	-2.2	33.6µM*	-15.1%
O=C(COC(=O)/C=C/c1ccccc1[N+](=O)[O-])NC1CC1	-0.6%	-0.3%	0.3	16.8µM*	70.8µM*
COc1ccc(NC(=O)N2CC3(CCN(C(=O)c4cnccn4)CC3)C2)cc1	·	·	·	·	-1.0%
N#C/C(=N\Nc1ccc(S(=O)(=O)N2CCc3ccccc32)cc1)C(N)=S	-6.4%	-1.6%	?	26.7µM*	?
Cc1ccc(C(=O)CC(=O)c2ccccc2C)c(O)c1	5.9%	-14.8%	1.1	47.1%	-5.1%
C#CCOCCOCCOCCNc1nc(N2CCOCC2)nc(N2CCN(C(=O)[C@H](Cc3cc4ccccc4[nH]3)n3cc([C@@H](N)Cc4ccc(O)cc4)nn3)CC2)n1	-4.4%	15.6%	-5.0	26.7µM*	-19.1%
Cc1cc(C)cc(NC(=O)Cn2c(=O)n(-c3cc(C)cc(C)c3)c(=O)c3oc4ccccc4c32)c1	·	·	·	·	-0.7%
COc1cc2[nH]c(C(=O)Nc3ccc(F)cc3)cc2c(OC)c1OC	·	·	-77.7*	·	·
